# The list shows a part of the results. Unmarked numbers belong to inactive results. Active and inactive are the calls of the source.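 Rule for the calls, unless noted: active = drop in membrane potential signal beyond 5 SD of the control wells in both duplicate plates; inactive = the rest.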
# Key:
# [1] = parental HEK293 membrane potential modulation, confirmation, counter-screen for TRPC6 modulator project, cell-based (AID 488924;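 active = membrane potential signal moves up or down beyond 5 SD from buffer-only wells, on both duplicate plates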); conditions: parental HEK293, membrane potential dye fluorescence; at 10 µM
# [2] = modulation of acetylcholine-evoked membrane potential, parental HEK293, confirmation, counter-screen for TRPC6 modulator project, cell-based, second counter-screen, membrane potential dye (AID 488926;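 active = membrane potential signal drops by more than 5 SD from the mean control signal, in both duplicate plates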;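 for inhibition: plate controls were acetylcholine ECmax control wells for no effect and buffer only wells for full effect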); conditions: parental HEK293, membrane potential dye fluorescence, at 10 µM, after compound, maximal acetylcholine stimulation; active compounds read high
# [3] = system: Transient receptor potential cation channel subfamily C member 4 (mouse); assay: TRPC4 modulation by TRPC6 hit compounds, confirmation, selectivity assay for TRPC6 modulator project, cell-based, HEK293 TRPC4/mu-opioid, membrane potential dye, mouse (AID 488927;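 active = membrane potential signal moved up or down beyond 5 SD of buffer control wells, in both duplicate plates, actives on both sides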;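 for percent change from control (negative = decrease, positive = increase): plate controls were assay buffer wells for no effect and DAMGO maximal-effect wells for full effect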); conditions: membrane potential fluorescence, at 10 µM
# [4] = system: TRPC4 (transient receptor potential cation channel C4), mouse; assay: TRPC4 inhibition by TRPC6 hit compounds, confirmation, selectivity assay for TRPC6 modulator project, cell-based, second screen, HEK293 TRPC4/mu-opioid, membrane potential dye (AID 488928); conditions: membrane potential dye fluorescence, at 10 µM, stimulated with maximal-effect DAMGO; active compounds read high;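 note: TRPC4 counter screen for TRPC6 hits run under conditions tuned for TRPC6 not TRPC4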
# [5] = target: Short transient receptor potential channel 6 (Mus musculus) (UniProt Q61143); assay: mouse TRPC6 channel inhibitors, confirmation, HEK293 cells, membrane potential dye, duplicate (AID 488960;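 active = fluorescence ratio falls more than 5 SD below the full-stimulation control mean, in both duplicate runs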;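 for inhibition: integrated fluorescence ratio of peak minus minimum over baseline after agonist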); conditions: ACh-evoked depolarization, at 10 µM; active compounds read high
# [6] = target: Short transient receptor potential channel 6 (Mus musculus) (UniProt Q61143); assay: mouse TRPC6 channel activators, confirmation, HEK293 cells, membrane potential dye, duplicate (AID 488961;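 active = ratio signal rise beyond 5 SD above unstimulated control wells' mean, seen in both duplicate runs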;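 for activation: plate controls were buffer EC0 wells for no effect and acetylcholine ECmax response for full effect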); conditions: HEK293-TRPC6 membrane potential dye fluorescence, FDSS, at 10 µM; active compounds read high
# Sequence of Short transient receptor potential channel 6 (Mus musculus) (Q61143 whole entry, looked up): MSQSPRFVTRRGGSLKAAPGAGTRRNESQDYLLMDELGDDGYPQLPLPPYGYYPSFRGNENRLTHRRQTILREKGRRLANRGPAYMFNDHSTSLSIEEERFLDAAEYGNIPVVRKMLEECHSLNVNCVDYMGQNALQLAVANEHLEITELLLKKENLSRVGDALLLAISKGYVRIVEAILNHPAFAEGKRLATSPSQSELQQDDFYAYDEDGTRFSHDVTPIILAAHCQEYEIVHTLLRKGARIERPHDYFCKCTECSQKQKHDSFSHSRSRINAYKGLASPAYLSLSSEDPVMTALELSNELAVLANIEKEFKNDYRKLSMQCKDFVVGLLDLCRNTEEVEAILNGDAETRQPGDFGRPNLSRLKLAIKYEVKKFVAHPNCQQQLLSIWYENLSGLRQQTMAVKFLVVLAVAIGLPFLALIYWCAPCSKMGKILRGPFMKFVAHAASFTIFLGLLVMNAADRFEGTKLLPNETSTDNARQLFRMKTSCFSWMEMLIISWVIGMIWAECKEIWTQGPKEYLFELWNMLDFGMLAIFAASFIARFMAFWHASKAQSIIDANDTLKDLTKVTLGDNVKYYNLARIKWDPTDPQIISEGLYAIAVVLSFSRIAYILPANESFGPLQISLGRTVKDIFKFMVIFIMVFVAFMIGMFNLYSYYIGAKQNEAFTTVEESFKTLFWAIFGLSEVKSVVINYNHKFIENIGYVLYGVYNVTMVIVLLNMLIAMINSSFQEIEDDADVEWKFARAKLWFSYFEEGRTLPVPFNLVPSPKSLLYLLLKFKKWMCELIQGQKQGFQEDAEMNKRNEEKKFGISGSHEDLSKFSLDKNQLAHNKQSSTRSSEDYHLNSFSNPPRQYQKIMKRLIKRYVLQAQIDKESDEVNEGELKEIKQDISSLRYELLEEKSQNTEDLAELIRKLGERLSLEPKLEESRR
smiles,measurement,setting,value
Cc1nn(Cc2ccc(C(=O)N3N=C(C(F)F)CC3(O)C(F)F)cc2)c(C)c1[N+](=O)[O-] (configuration not stated),outcome,[1],inactive
same,outcome,[2],inactive
same,"percent change from control (negative = decrease, positive = increase)",[3],-17.5% (active)
same,outcome,[4],inactive
same,outcome,[5],inactive
same,outcome,[6],inactive
CCN(CC)CCNc1nc(-c2ccc(OC(F)F)cc2)c(C)s1,outcome,[1],inactive
same,outcome,[2],inactive
same,outcome,[3],inactive
same,inhibition,[4],50.5% (active)
same,outcome,[5],inactive
same,outcome,[6],inactive
CN1CCN(C(=O)N2c3ccccc3CCc3ccccc32)CC1,outcome,[1],inactive
same,outcome,[2],inactive
same,"percent change from control (negative = decrease, positive = increase)",[3],14.5% (active)
same,outcome,[4],inactive
same,outcome,[5],inactive
CCN1CCN(c2ccc([N+](=O)[O-])cc2C(=O)c2ccc(Cl)cc2)CC1,membrane potential signal change,[1],150% (active)
same,outcome,[2],inactive
same,"percent change from control (negative = decrease, positive = increase)",[3],20.5% (active)
same,inhibition,[4],63.5% (active)
same,outcome,[5],inactive
same,outcome,[6],inactive
COC(=O)c1ccc(NC(=O)CSc2nnc(-c3ccncc3)n2C)cc1,membrane potential signal change,[1],292% (active)
same,outcome,[2],inactive
same,"percent change from control (negative = decrease, positive = increase)",[3],35.5% (active)
same,outcome,[4],inactive
same,outcome,[5],inactive
same,activation,[6],116% (active)
CCCCN(CCCC)CC(O)Cn1c2ccccc2c(=O)c2ccccc21 (configuration not stated),outcome,[1],inactive
same,outcome,[2],inactive
same,outcome,[3],inactive
same,inhibition,[4],85.5% (active)
same,inhibition,[5],69% (active)
N=c1n(CCc2ccccc2)c2ccccc2n1Cc1ccccc1F,membrane potential signal change,[1],129% (active)
same,outcome,[2],inactive
same,"percent change from control (negative = decrease, positive = increase)",[3],20.5% (active)
same,inhibition,[4],90.5% (active)
same,inhibition,[5],66.5% (active)
CCOc1ccc(/C(O)=C2/C(=O)C(=O)N(Cc3cccnc3)C2c2ccc(N(C)C)cc2)c(C)c1 (configuration not stated),outcome,[1],inactive
same,outcome,[2],inactive
same,outcome,[3],inactive
same,outcome,[4],inactive
same,outcome,[5],inactive
same,outcome,[6],inactive
N=c1c2c3c(sc2nc2n1CCCCC2)CCCC3,membrane potential signal change,[1],-118% (active)
same,outcome,[2],inactive
same,"percent change from control (negative = decrease, positive = increase)",[3],-22.5% (active)
same,inhibition,[4],55.5% (active)
same,inhibition,[5],61% (active)
same,outcome,[6],inactive
O=C(c1ccc(-n2cnnn2)cc1)N1CCN(C(c2ccccc2)c2ccccc2)CC1,membrane potential signal change,[1],251% (active)
same,inhibition,[2],71% (active)
same,"percent change from control (negative = decrease, positive = increase)",[3],18.5% (active)
same,outcome,[4],inactive
same,inhibition,[5],44.5% (active)
CCOc1nc(NCCN2CCOCC2)nc(Nc2ccc(C)cc2)n1,membrane potential signal change,[1],98% (active)
same,outcome,[2],inactive
same,"percent change from control (negative = decrease, positive = increase)",[3],15% (active)
same,outcome,[4],inactive
same,outcome,[5],inactive
Cc1ccc2c(c1)C1CN(C)CCC1N2C(=S)Nc1ccc(Cl)cc1Cl (configuration not stated),outcome,[1],inactive
same,outcome,[2],inactive
same,"percent change from control (negative = decrease, positive = increase)",[3],-10% (active)
same,inhibition,[4],49.5% (active)
same,outcome,[5],inactive
same,outcome,[6],inactive
O=C(C[n+]1ccc2c(c1)nnn2-c1ccccc1)c1ccc(Cl)cc1,membrane potential signal change,[1],-110% (active)
same,outcome,[2],inactive
same,"percent change from control (negative = decrease, positive = increase)",[3],-37.5% (active)
same,inhibition,[4],62% (active)
same,inhibition,[5],56% (active)
same,outcome,[6],inactive
COc1ccc(Cn2c(-c3ccc(Cl)cc3)c[n+]3ccccc23)cc1,membrane potential signal change,[1],-296% (active)
same,outcome,[2],inactive
same,"percent change from control (negative = decrease, positive = increase)",[3],-51.5% (active)
same,inhibition,[4],48% (active)
same,inhibition,[5],50.5% (active)
same,outcome,[6],inactive
Nc1ccc(C(=O)N2CCN(S(=O)(=O)c3ccc(Cl)cc3)CC2)cc1[N+](=O)[O-],outcome,[1],inactive
same,outcome,[2],inactive
same,outcome,[3],inactive
same,outcome,[4],inactive
same,inhibition,[5],72.5% (active)
Cc1cccc(NC(=S)NCCN(C2CCCCC2)C2CCCC2)c1,membrane potential signal change,[1],129% (active)
same,outcome,[2],inactive
same,"percent change from control (negative = decrease, positive = increase)",[3],24.5% (active)
same,inhibition,[4],68.5% (active)
same,inhibition,[5],44.5% (active)
COc1ccc(Cl)cc1NC(=O)CCS(=O)(=O)c1cc2c(cc1C)NC(=O)CO2,outcome,[1],inactive
same,outcome,[2],inactive
same,"percent change from control (negative = decrease, positive = increase)",[3],-9.5% (active)
same,outcome,[4],inactive
same,outcome,[5],inactive
same,outcome,[6],inactive
Cc1ccccc1NC(=O)CNc1ccccc1N1CCCCC1,outcome,[1],inactive
same,outcome,[2],inactive
same,outcome,[3],inactive
same,inhibition,[4],52.5% (active)
same,outcome,[5],inactive
same,outcome,[6],inactive
CCC(C)NCCOCCOc1ccc(Br)cc1C (configuration not stated),membrane potential signal change,[1],94% (active)
same,outcome,[2],inactive
same,"percent change from control (negative = decrease, positive = increase)",[3],21% (active)
same,outcome,[4],inactive
same,outcome,[5],inactive
O=C(CN1CCCCCC1)NCCN1C(=O)S/C(=C\c2ccccc2Cl)C1=O,outcome,[1],inactive
same,outcome,[2],inactive
same,outcome,[3],inactive
same,inhibition,[4],36% (active)
same,outcome,[5],inactive
same,outcome,[6],inactive
Cc1cc(N2CCN(S(=O)(=O)c3ccc(C)c(C)c3)CC2)c2ccccc2n1,outcome,[1],inactive
same,outcome,[2],inactive
same,"percent change from control (negative = decrease, positive = increase)",[3],-10.5% (active)
same,inhibition,[4],65% (active)
same,outcome,[5],inactive
same,outcome,[6],inactive
Cn1c(/C(C#N)=C2/CCCCCN2)nc2ccccc21,outcome,[1],inactive
same,outcome,[2],inactive
same,outcome,[3],inactive
same,outcome,[4],inactive
same,outcome,[5],inactive
same,outcome,[6],inactive
N=c1c2c3c(sc2ncn1CCCN1CCOCC1)CCCCC3,outcome,[1],inactive
same,outcome,[2],inactive
same,outcome,[3],inactive
same,inhibition,[4],52.5% (active)
same,outcome,[5],inactive
same,outcome,[6],inactive
COC(=O)c1ccccc1NC(=O)C1CCN(S(=O)(=O)c2cc(OC)ccc2OC)CC1,outcome,[1],inactive
same,outcome,[2],inactive
same,"percent change from control (negative = decrease, positive = increase)",[3],13% (active)
same,outcome,[4],inactive
same,outcome,[5],inactive
Cc1c(CCOC(=O)CC23CC4CC(CC(C)(C4)C2)C3)sc[n+]1Cc1ccc([N+](=O)[O-])cc1,membrane potential signal change,[1],-103% (active)
same,outcome,[2],inactive
same,"percent change from control (negative = decrease, positive = increase)",[3],-29.5% (active)
same,outcome,[4],inactive
same,outcome,[5],inactive
same,outcome,[6],inactive
CC(C)C(c1nnnn1CCc1ccccc1)N1CCN(C(=O)c2ccco2)CC1 (configuration not stated),membrane potential signal change,[1],153% (active)
same,inhibition,[2],85.5% (active)
same,"percent change from control (negative = decrease, positive = increase)",[3],27.5% (active)
same,outcome,[4],inactive
same,inhibition,[5],70% (active)
c1ccc(C2CNCc3c2ccc2ccccc32)cc1 (configuration not stated),outcome,[1],inactive
same,outcome,[2],inactive
same,outcome,[3],inactive
same,inhibition,[4],81.5% (active)
same,inhibition,[5],58% (active)
same,outcome,[6],inactive

# Source: PubChem BioAssay
